Results reported in publication PMC7862700, “An all-to-all approach to the identification of sequence-specific readers for epigenetic DNA modifications on cytosine”.

What was measured:
Test in all cases: DAPPL (digital affinity profiling via proximity ligation, sequencing); 10 mM Tris-HCl pH 7.5, 50 mM NaCl, 1 mM DTT, 4% glycerol, room temperature, 30 min; GST-TFs on glutathione beads, 16-mer random dsDNA library, 0.1% formaldehyde crosslink after washing; high values mean tight binding
Settings in all cases: protein: recombinant; tags: N-terminal GST; dsDNA, one strand shown
[1] = biological target: T1, FLI1 (Homo sapiens, UniProt Q01543 1-452)
T1 sequence: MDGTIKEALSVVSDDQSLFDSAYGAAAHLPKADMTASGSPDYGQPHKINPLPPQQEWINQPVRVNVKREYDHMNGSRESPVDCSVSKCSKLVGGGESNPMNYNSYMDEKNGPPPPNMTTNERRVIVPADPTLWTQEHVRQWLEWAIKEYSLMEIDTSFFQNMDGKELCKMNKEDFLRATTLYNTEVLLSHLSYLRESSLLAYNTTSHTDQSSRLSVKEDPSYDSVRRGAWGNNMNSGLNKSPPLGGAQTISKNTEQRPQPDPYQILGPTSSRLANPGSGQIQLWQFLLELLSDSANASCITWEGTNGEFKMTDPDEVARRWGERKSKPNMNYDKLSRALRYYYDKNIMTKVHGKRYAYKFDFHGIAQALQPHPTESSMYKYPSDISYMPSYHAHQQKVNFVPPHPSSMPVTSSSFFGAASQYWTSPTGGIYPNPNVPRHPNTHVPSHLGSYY
In short: (§1)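 Pools were built from human transcription factors expressed in yeast as GST fusions, captured on glutathione beads and DNA-barcoded, along with a tag-only sample. Incubation with 200 nmole of a 16-mer random double-stranded DNA library lasted 30 min at room temperature in Tris/NaCl/DTT/glycerol buffer, and was followed by washing, 0.1% formaldehyde crosslinking, proximity ligation, PCR amplification and Illumina NextSeq500 sequencing. Binding signal is the quotient of each hexamer's read frequency for a factor and its frequency for the tag-only sample.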

[2] = biological target: T2, ELK1 (Homo sapiens, UniProt P19419 1-428)
T2 sequence: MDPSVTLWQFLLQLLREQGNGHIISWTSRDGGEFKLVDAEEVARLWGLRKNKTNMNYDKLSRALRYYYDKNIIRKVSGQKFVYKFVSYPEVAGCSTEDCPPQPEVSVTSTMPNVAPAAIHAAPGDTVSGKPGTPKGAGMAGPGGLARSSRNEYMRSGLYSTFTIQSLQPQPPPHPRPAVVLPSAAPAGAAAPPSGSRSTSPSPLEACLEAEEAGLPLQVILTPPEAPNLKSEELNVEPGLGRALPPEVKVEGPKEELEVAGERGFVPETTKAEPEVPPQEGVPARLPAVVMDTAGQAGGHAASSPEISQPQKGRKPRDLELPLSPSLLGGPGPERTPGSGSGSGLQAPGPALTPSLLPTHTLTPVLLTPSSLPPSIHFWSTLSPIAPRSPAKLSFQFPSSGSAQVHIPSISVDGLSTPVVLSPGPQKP
In short: as §1

[3] = biological target: ELF1 (Homo sapiens, UniProt P32519 1-619)
ELF1, sequence (P32519 whole entry): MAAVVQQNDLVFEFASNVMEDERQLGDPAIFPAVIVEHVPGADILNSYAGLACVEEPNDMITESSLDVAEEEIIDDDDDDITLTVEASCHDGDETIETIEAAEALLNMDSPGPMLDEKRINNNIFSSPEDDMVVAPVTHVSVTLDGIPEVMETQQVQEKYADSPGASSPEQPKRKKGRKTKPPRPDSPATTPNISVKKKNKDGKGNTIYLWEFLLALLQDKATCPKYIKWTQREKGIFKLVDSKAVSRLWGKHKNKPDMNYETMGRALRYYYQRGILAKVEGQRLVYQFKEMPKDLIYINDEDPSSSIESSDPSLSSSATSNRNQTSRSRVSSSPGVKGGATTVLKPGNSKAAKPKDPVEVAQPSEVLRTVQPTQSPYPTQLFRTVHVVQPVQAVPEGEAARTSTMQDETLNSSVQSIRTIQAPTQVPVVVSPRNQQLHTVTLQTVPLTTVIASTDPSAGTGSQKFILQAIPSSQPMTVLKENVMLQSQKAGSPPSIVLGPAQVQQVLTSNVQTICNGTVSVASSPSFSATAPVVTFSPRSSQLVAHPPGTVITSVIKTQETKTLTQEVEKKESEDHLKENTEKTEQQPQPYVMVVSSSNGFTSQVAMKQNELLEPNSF
In short: as §1

[4] = biological target: SPIB (Homo sapiens, UniProt Q01892 1-262)
SPIB, sequence (Q01892 whole entry): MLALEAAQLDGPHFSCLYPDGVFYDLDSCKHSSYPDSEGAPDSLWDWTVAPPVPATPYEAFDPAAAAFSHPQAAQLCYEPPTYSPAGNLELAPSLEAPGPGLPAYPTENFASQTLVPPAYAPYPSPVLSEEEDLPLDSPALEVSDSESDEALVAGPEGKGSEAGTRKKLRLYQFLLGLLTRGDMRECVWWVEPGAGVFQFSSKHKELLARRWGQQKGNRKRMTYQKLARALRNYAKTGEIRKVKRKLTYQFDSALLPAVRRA
In short: as §1

[5] = biological target: ETV5 (Homo sapiens, UniProt P41161 1-510)
ETV5, sequence (P41161 whole entry): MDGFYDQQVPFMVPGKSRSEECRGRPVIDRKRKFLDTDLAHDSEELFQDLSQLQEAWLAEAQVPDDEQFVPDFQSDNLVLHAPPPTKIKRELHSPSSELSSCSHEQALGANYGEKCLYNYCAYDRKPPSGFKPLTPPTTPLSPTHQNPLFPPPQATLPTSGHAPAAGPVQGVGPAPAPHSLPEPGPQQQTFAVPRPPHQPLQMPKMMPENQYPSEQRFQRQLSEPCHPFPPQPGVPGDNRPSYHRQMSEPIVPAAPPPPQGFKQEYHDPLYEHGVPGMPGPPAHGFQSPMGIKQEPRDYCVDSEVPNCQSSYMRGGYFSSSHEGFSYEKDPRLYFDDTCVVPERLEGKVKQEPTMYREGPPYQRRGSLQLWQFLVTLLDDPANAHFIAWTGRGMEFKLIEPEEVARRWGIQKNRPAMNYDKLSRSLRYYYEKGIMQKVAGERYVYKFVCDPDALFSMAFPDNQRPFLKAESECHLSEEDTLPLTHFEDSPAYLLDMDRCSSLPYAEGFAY
In short: as §1

[6] = biological target: T3, ETV2 (Homo sapiens, UniProt O00321 1-342)
T3 sequence: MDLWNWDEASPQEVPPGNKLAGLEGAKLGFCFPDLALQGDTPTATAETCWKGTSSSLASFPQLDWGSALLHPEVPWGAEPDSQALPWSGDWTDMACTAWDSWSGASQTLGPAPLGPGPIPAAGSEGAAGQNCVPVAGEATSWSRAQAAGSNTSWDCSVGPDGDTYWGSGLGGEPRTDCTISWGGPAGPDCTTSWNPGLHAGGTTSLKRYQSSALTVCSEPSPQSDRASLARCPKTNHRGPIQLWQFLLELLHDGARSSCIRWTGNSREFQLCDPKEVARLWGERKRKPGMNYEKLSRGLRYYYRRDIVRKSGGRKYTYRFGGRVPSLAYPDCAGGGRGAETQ
In short: as §1

[7] = biological target: T4, ETV7 (Homo sapiens, UniProt Q9Y603 1-341)
T4 sequence: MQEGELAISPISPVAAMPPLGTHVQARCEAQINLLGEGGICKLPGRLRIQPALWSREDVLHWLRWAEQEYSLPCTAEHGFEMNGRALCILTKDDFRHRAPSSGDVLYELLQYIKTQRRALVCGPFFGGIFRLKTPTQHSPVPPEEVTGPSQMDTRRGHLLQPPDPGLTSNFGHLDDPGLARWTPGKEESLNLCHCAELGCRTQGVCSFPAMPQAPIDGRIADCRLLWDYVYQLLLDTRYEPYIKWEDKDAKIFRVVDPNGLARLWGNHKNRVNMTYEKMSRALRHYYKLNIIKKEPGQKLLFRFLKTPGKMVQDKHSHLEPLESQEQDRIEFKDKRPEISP
In short: as §1

[8] = biological target: T5, ETV3 (Homo sapiens, UniProt P41162-2 1-143)
T5 sequence: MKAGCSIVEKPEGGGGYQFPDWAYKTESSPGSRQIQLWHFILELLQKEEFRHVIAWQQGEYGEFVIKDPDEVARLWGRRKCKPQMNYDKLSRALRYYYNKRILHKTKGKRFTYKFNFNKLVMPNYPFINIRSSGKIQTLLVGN
In short: as §1

[9] = biological target: T6, ELF3 (Homo sapiens, UniProt P78545 1-371)
T6 sequence: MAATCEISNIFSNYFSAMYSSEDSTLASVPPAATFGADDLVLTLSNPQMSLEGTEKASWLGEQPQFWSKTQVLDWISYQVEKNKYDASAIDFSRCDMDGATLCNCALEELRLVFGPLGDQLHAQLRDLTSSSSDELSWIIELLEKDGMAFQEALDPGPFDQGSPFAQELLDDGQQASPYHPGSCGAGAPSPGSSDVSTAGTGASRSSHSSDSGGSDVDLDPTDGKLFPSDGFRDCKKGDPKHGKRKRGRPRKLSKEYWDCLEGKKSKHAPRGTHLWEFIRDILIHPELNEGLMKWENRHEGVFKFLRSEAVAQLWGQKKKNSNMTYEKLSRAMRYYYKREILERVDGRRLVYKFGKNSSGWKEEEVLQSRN
In short: as §1

[10] = biological target: ETV1 (Homo sapiens, UniProt P50549 1-477)
ETV1, sequence (P50549 whole entry): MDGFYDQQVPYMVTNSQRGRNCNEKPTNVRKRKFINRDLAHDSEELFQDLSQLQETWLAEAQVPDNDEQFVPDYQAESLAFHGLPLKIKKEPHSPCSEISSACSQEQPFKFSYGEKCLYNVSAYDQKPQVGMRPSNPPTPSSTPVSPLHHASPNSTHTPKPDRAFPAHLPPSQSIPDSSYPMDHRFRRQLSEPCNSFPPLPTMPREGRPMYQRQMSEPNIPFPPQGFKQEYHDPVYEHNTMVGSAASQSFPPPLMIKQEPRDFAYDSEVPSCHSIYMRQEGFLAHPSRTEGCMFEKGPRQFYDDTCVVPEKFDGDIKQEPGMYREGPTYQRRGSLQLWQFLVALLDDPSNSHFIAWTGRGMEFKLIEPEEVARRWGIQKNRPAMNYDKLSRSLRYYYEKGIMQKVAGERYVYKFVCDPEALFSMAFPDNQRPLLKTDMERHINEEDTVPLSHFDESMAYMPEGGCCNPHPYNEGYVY
In short: as §1

[11] = biological target: T7, ETV3L (Homo sapiens, UniProt Q6ZN32 1-361)
T7 sequence: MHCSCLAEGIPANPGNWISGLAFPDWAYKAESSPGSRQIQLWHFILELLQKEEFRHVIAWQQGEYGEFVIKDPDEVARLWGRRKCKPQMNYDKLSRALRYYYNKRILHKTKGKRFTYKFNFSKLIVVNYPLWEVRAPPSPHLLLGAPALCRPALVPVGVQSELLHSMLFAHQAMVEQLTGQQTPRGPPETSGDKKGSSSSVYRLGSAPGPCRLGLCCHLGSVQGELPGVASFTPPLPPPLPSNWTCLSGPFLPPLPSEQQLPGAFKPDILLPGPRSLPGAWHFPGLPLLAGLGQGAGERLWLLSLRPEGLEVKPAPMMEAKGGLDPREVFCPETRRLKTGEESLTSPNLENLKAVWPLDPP
In short: as §1

[12] = biological target: T8, ETS2 (Homo sapiens, UniProt P15036 1-469)
T8 sequence: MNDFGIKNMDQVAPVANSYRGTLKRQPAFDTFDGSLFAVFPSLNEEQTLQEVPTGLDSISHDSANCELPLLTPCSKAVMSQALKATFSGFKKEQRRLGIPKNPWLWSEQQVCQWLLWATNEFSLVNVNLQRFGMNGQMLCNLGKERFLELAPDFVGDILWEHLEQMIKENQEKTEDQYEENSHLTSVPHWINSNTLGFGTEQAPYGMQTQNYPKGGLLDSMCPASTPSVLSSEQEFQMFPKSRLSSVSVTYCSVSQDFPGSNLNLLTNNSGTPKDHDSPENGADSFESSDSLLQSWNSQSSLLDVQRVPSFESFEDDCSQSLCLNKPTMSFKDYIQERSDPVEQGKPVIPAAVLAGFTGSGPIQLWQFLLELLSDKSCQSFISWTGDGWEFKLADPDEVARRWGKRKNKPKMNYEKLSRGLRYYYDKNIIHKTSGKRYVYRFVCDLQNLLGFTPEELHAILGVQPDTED
In short: as §1

| Sequence | binding signal [1] | binding signal [2] | binding signal [3] | binding signal [4] | binding signal [5] | binding signal [6] | binding signal [7] | binding signal [8] | binding signal [9] | binding signal [10] | binding signal [11] | binding signal [12] |
| --- | --- | --- | --- | --- | --- | --- | --- | --- | --- | --- | --- | --- |
| GGTATG | 1.01 fold enrichment (6-mer frequency, TF over GST control) | 1.03 fold enrichment (6-mer frequency, TF over GST control) | 1.01 fold enrichment (6-mer frequency, TF over GST control) | 1.02 fold enrichment (6-mer frequency, TF over GST control) | 1.01 fold enrichment (6-mer frequency, TF over GST control) | 1.05 fold enrichment (6-mer frequency, TF over GST control) | 1.01 fold enrichment (6-mer frequency, TF over GST control) | 1.02 fold enrichment (6-mer frequency, TF over GST control) |  |  |  |  |
| GTTGTA | 1.01 fold enrichment (6-mer frequency, TF over GST control) | 1.07 fold enrichment (6-mer frequency, TF over GST control) | 1.01 fold enrichment (6-mer frequency, TF over GST control) |  | 1.08 fold enrichment (6-mer frequency, TF over GST control) |  | 1.06 fold enrichment (6-mer frequency, TF over GST control) | 1.01 fold enrichment (6-mer frequency, TF over GST control) | 1.04 fold enrichment (6-mer frequency, TF over GST control) | 1.01 fold enrichment (6-mer frequency, TF over GST control) | 1.07 fold enrichment (6-mer frequency, TF over GST control) | 1.03 fold enrichment (6-mer frequency, TF over GST control) |
